# From publication PMC11006913
# Experiments:
# Assay in all cases: PBM; 200 nM protein, PBS
# Conditions in all cases: dsDNA, one strand shown
# [1] = molecular target: HOXC10 (Homo sapiens, UniProt Q9NYD6 254-340)
# [2] = molecular target: HOXC10 (Homo sapiens, UniProt Q9NYD6 254-340, K271E)
# [3] = molecular target: ALX4 (Homo sapiens, UniProt Q9H161 200-286)
# [4] = molecular target: MSX2 (Homo sapiens, UniProt P35548 130-214)
# [5] = molecular target: MSX2 (Homo sapiens, UniProt P35548 130-214, F161Y)
# [6] = molecular target: VAX1 (Homo sapiens, UniProt Q5SQQ9 86-172)
# [7] = molecular target: VAX1 (Homo sapiens, UniProt Q5SQQ9 86-172, T142I)
# [8] = molecular target: VAX1 (Homo sapiens, UniProt Q5SQQ9 86-172, K157R)
# [9] = molecular target: HOXA4 (Homo sapiens, UniProt Q00056 201-287, W262F)
# Chain of HOXA4 (Q00056 201-287 W262F): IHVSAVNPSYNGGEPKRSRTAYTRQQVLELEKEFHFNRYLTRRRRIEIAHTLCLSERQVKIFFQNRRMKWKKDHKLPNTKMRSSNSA
# Chain of HOXC10 (Homo sapiens, UniProt Q9NYD6 254-340, K271E) (Q9NYD6 254-340 K271E): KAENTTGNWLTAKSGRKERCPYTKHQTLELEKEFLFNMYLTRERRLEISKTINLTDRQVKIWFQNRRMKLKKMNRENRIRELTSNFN
# Chain of ALX4 (Q9H161 200-286): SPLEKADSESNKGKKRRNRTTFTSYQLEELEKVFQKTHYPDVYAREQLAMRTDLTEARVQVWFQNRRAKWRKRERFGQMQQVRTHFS
# Chain of HOXC10 (Homo sapiens, UniProt Q9NYD6 254-340) (Q9NYD6 254-340): as the sequence (Q9NYD6 254-340 K271E) above, with E18K counted along it
# Chain of VAX1 (Homo sapiens, UniProt Q5SQQ9 86-172, K157R) (Q5SQQ9 86-172 K157R): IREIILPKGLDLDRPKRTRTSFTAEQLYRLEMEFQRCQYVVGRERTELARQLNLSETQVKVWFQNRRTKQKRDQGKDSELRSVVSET
# Chain of MSX2 (Homo sapiens, UniProt P35548 130-214, F161Y) (P35548 130-214 F161Y): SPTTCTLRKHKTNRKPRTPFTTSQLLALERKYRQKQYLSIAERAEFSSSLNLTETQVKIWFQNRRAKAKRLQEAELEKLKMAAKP
# Chain of VAX1 (Homo sapiens, UniProt Q5SQQ9 86-172) (Q5SQQ9 86-172): as the sequence (Q5SQQ9 86-172 K157R) above, with R72K counted along it
# Chain of VAX1 (Homo sapiens, UniProt Q5SQQ9 86-172, T142I) (Q5SQQ9 86-172 T142I): as the sequence (Q5SQQ9 86-172 K157R) above, with T57I, R72K counted along it
# Chain of MSX2 (Homo sapiens, UniProt P35548 130-214) (P35548 130-214): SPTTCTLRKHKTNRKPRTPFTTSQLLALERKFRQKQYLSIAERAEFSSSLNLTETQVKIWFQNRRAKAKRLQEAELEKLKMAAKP
sequence,measurement,setting,value
AATCATCA,binding signal,[1],"10.9 upbm affinity estimate (log intensity, higher = more binding, comparable within an allelic series)"
same,binding signal,[2],"10.9 upbm affinity estimate (log intensity, higher = more binding, comparable within an allelic series)"
GGTCCGCA,binding signal,[1],"10 upbm affinity estimate (log intensity, higher = more binding, comparable within an allelic series)"
same,binding signal,[2],"10 upbm affinity estimate (log intensity, higher = more binding, comparable within an allelic series)"
AAAGCGGG,binding signal,[1],"9.98 upbm affinity estimate (log intensity, higher = more binding, comparable within an allelic series)"
same,binding signal,[2],"10.1 upbm affinity estimate (log intensity, higher = more binding, comparable within an allelic series)"
AGGCTTCG,binding signal,[1],"9.94 upbm affinity estimate (log intensity, higher = more binding, comparable within an allelic series)"
same,binding signal,[2],"10 upbm affinity estimate (log intensity, higher = more binding, comparable within an allelic series)"
AATAATAG,binding signal,[1],"11.5 upbm affinity estimate (log intensity, higher = more binding, comparable within an allelic series)"
same,binding signal,[2],"11.2 upbm affinity estimate (log intensity, higher = more binding, comparable within an allelic series)"
GCGACGAC,binding signal,[1],"10.1 upbm affinity estimate (log intensity, higher = more binding, comparable within an allelic series)"
same,binding signal,[2],"10 upbm affinity estimate (log intensity, higher = more binding, comparable within an allelic series)"
AGGCTTCC,binding signal,[1],"10.1 upbm affinity estimate (log intensity, higher = more binding, comparable within an allelic series)"
same,binding signal,[2],"10.1 upbm affinity estimate (log intensity, higher = more binding, comparable within an allelic series)"
CGAGGAGC,binding signal,[1],"9.97 upbm affinity estimate (log intensity, higher = more binding, comparable within an allelic series)"
same,binding signal,[2],"9.97 upbm affinity estimate (log intensity, higher = more binding, comparable within an allelic series)"
GACTGGGC,binding signal,[1],"9.98 upbm affinity estimate (log intensity, higher = more binding, comparable within an allelic series)"
same,binding signal,[2],"10 upbm affinity estimate (log intensity, higher = more binding, comparable within an allelic series)"
AGCAGGGC,binding signal,[1],"10.1 upbm affinity estimate (log intensity, higher = more binding, comparable within an allelic series)"
same,binding signal,[2],"10.1 upbm affinity estimate (log intensity, higher = more binding, comparable within an allelic series)"
CCTTGCGA,binding signal,[1],"10 upbm affinity estimate (log intensity, higher = more binding, comparable within an allelic series)"
same,binding signal,[2],"10.1 upbm affinity estimate (log intensity, higher = more binding, comparable within an allelic series)"
AGCTTCTG,binding signal,[1],"10.1 upbm affinity estimate (log intensity, higher = more binding, comparable within an allelic series)"
same,binding signal,[2],"10 upbm affinity estimate (log intensity, higher = more binding, comparable within an allelic series)"
ATATCAGG,binding signal,[1],"10.6 upbm affinity estimate (log intensity, higher = more binding, comparable within an allelic series)"
same,binding signal,[2],"10.7 upbm affinity estimate (log intensity, higher = more binding, comparable within an allelic series)"
CTTCGACC,binding signal,[1],"9.95 upbm affinity estimate (log intensity, higher = more binding, comparable within an allelic series)"
same,binding signal,[2],"10 upbm affinity estimate (log intensity, higher = more binding, comparable within an allelic series)"
AGCTGGGC,binding signal,[1],"10 upbm affinity estimate (log intensity, higher = more binding, comparable within an allelic series)"
same,binding signal,[2],"10 upbm affinity estimate (log intensity, higher = more binding, comparable within an allelic series)"
CAGAGGGA,binding signal,[1],"10.1 upbm affinity estimate (log intensity, higher = more binding, comparable within an allelic series)"
same,binding signal,[2],"10.1 upbm affinity estimate (log intensity, higher = more binding, comparable within an allelic series)"
CCGAAGGA,binding signal,[1],"10 upbm affinity estimate (log intensity, higher = more binding, comparable within an allelic series)"
same,binding signal,[2],"9.98 upbm affinity estimate (log intensity, higher = more binding, comparable within an allelic series)"
ATCATACA,binding signal,[1],"10.9 upbm affinity estimate (log intensity, higher = more binding, comparable within an allelic series)"
same,binding signal,[2],"10.8 upbm affinity estimate (log intensity, higher = more binding, comparable within an allelic series)"
CCGAACTC,binding signal,[1],"9.95 upbm affinity estimate (log intensity, higher = more binding, comparable within an allelic series)"
same,binding signal,[2],"10 upbm affinity estimate (log intensity, higher = more binding, comparable within an allelic series)"
AGGAGTGG,binding signal,[1],"9.97 upbm affinity estimate (log intensity, higher = more binding, comparable within an allelic series)"
same,binding signal,[2],"9.99 upbm affinity estimate (log intensity, higher = more binding, comparable within an allelic series)"
CTCTCCGA,binding signal,[1],"9.99 upbm affinity estimate (log intensity, higher = more binding, comparable within an allelic series)"
same,binding signal,[2],"9.97 upbm affinity estimate (log intensity, higher = more binding, comparable within an allelic series)"
CGCCGGCC,binding signal,[1],"9.95 upbm affinity estimate (log intensity, higher = more binding, comparable within an allelic series)"
same,binding signal,[2],"9.99 upbm affinity estimate (log intensity, higher = more binding, comparable within an allelic series)"
AAATAAAA,binding signal,[1],"11.9 upbm affinity estimate (log intensity, higher = more binding, comparable within an allelic series)"
same,binding signal,[2],"11.1 upbm affinity estimate (log intensity, higher = more binding, comparable within an allelic series)"
GACGATTA,binding signal,[1],"11.2 upbm affinity estimate (log intensity, higher = more binding, comparable within an allelic series)"
same,binding signal,[2],"11.1 upbm affinity estimate (log intensity, higher = more binding, comparable within an allelic series)"
CGGCCCCG,binding signal,[1],"10.2 upbm affinity estimate (log intensity, higher = more binding, comparable within an allelic series)"
same,binding signal,[2],"10.1 upbm affinity estimate (log intensity, higher = more binding, comparable within an allelic series)"
CTCCTCTC,binding signal,[1],"10 upbm affinity estimate (log intensity, higher = more binding, comparable within an allelic series)"
same,binding signal,[2],"10 upbm affinity estimate (log intensity, higher = more binding, comparable within an allelic series)"
GCATATAA,binding signal,[1],"11.4 upbm affinity estimate (log intensity, higher = more binding, comparable within an allelic series)"
same,binding signal,[2],"11.2 upbm affinity estimate (log intensity, higher = more binding, comparable within an allelic series)"
CTCGGGAA,binding signal,[1],"10.1 upbm affinity estimate (log intensity, higher = more binding, comparable within an allelic series)"
same,binding signal,[2],"10 upbm affinity estimate (log intensity, higher = more binding, comparable within an allelic series)"
ATGTCATA,binding signal,[1],"11.1 upbm affinity estimate (log intensity, higher = more binding, comparable within an allelic series)"
same,binding signal,[2],"11.1 upbm affinity estimate (log intensity, higher = more binding, comparable within an allelic series)"
CTTTCTTC,binding signal,[1],"9.98 upbm affinity estimate (log intensity, higher = more binding, comparable within an allelic series)"
same,binding signal,[2],"10.1 upbm affinity estimate (log intensity, higher = more binding, comparable within an allelic series)"
TAACGAAA,binding signal,[3],"10.6 upbm affinity estimate (log intensity, higher = more binding, comparable within an allelic series)"
CATTCTAA,binding signal,[3],"9.79 upbm affinity estimate (log intensity, higher = more binding, comparable within an allelic series)"
ATAACAAG,binding signal,[3],"10.9 upbm affinity estimate (log intensity, higher = more binding, comparable within an allelic series)"
CATTACCG,binding signal,[3],"11.2 upbm affinity estimate (log intensity, higher = more binding, comparable within an allelic series)"
ATCTAAAC,binding signal,[3],"9.7 upbm affinity estimate (log intensity, higher = more binding, comparable within an allelic series)"
TACTTAGA,binding signal,[1],"10.8 upbm affinity estimate (log intensity, higher = more binding, comparable within an allelic series)"
same,binding signal,[4],"11.1 upbm affinity estimate (log intensity, higher = more binding, comparable within an allelic series)"
same,binding signal,[5],"10.9 upbm affinity estimate (log intensity, higher = more binding, comparable within an allelic series)"
CCGGGGAA,binding signal,[1],"9.93 upbm affinity estimate (log intensity, higher = more binding, comparable within an allelic series)"
same,binding signal,[2],"9.99 upbm affinity estimate (log intensity, higher = more binding, comparable within an allelic series)"
same,binding signal,[6],"7.17 upbm affinity estimate (log intensity, higher = more binding, comparable within an allelic series)"
same,binding signal,[7],"7.19 upbm affinity estimate (log intensity, higher = more binding, comparable within an allelic series)"
same,binding signal,[8],"7.27 upbm affinity estimate (log intensity, higher = more binding, comparable within an allelic series)"
CATTAACA,binding signal,[1],"11.8 upbm affinity estimate (log intensity, higher = more binding, comparable within an allelic series)"
same,binding signal,[2],"11.6 upbm affinity estimate (log intensity, higher = more binding, comparable within an allelic series)"
same,binding signal,[9],"11.5 upbm affinity estimate (log intensity, higher = more binding, comparable within an allelic series)"
